Most compounds without a hit are left out; they make up all but 10% or so of the library.
G9a block: qHTS Assay for Inhibitors of Histone Lysine Methyltransferase G9a | Histone-lysine N-methyltransferase EHMT2 (Homo sapiens), Q96KQ7 | G9a H3K9 monomethylation, AlphaScreen, 2 h | Potency, µM (doses to about 102 µM), inactives show top-dose activity, negative = inhibition, most hits filed as inhibitors | actives 8.8% (n = 350,000) | AID 504332, 2011; further: potency means the concentration at half of the fitted maximal effect; on the % scale 0 is the no-effect control and ±100 the full control effect; nearly all actives have a fitted effect of over 75% in size
Target sequence (Q96KQ7 913-1193 limits assumed): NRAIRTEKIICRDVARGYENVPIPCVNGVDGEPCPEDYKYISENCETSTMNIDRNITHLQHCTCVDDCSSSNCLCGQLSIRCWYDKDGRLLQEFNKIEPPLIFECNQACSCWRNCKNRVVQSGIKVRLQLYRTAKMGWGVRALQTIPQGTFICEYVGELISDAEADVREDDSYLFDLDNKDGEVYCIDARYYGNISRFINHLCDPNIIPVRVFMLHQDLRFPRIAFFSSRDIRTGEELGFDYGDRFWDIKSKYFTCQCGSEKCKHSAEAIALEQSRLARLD
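AlphaScreen detection with an anti-monomethyl H3K9 antibody quantified product after a 2 h room-temperature reaction containing 500 nM biotinylated H3K9 peptide, 20 µM SAM and 20 nM enzyme, which had been preincubated 15 min with compound.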
JMJD2A Tudor inh: qHTS Assay for Inhibitors of JMJD2A-Tudor Domain. AID 504339, 2011. Potency, µM (highest dose often 114 µM), without a hit: at the highest dose activity change, negative = inhibition, usual class: inhibitors. Lysine-specific demethylase 4A (Homo sapiens), O75164. AlphaScreen JMJD2A-Tudor / H3K4me3 peptide binding. actives 4.4% (n = 390,000); further: potency means the concentration at half of the fitted maximal effect; on the % scale 0 is the no-effect control and ±100 the full control effect; nearly all actives have a fitted effect of over 50% in size
HP1b chromo inh: HTS for Inhibitors of HP1-beta Chromodomain Interactions with Methylated Histone Tails. Chromobox protein homolog 1 (Homo sapiens), P83916. AlphaScreen HP1-beta / biotin-H3K9me3 peptide binding. Potency, µM (series often up to 114 µM), for the others: at the top dose activity change, negative = inhibition, actives largely listed as inhibitors. actives 0.56% (n = 390,000). AID 540317, 2011; further: potency means the concentration at half of the fitted maximal effect; nearly all actives have a fitted effect of over 70% in size
Target sequence (P83916 whole entry, looked up): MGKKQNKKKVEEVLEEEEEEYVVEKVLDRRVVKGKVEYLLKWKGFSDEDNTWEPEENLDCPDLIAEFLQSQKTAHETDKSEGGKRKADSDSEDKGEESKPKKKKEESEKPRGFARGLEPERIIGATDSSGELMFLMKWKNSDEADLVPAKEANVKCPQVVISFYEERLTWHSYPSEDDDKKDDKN
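AlphaScreen: HP1-beta (50 nM) preformed 30 min with biotin-H3(1-18)K9me3 peptide (50 nM) in PBS pH 7.4, 0.01% Tween-20. Compound added for 30 min at RT, then streptavidin donor/nickel chelate acceptor beads (10 ug/mL) for 30 min.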
Six1-Eya2 blk: qHTS Assay for Inhibitors of the Six1/Eya2 Interaction; actives 0.56% (n = 360,000); Homeobox protein SIX1 (Homo sapiens) + Protein phosphatase EYA2 (Homo sapiens), …; activity change, % (no concentration beside the values); AID 651725, 2012; AlphaScreen GST-Six1/His-Eya2 binding, biochemical; hits give low values; in the data active means activity change below about -65%; inconclusive means mostly about -30% to -63%; further: on the % scale 0 is the no-effect control and ±100 the full control effect
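Six1/Eya2 binding was read as AlphaScreen signal after compounds were pinned into GST-Six1 plus His-tagged Eya2 (5X stock 250/500 nM) in pH 8.0 Tris/NaCl/TCEP buffer, beads added, then incubated 1 h, 37 C, dark.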
BAZ2B block: qHTS Assay for Inhibitors of BAZ2B. Bromodomain adjacent to zinc finger domain protein 2B (Homo sapiens), Q9UIF8. AlphaScreen BAZ2B-H3K14Ac peptide displacement. Potency, µM (top dose mostly 114 µM), inactives show at the highest dose activity change, negative = inhibition, usual class: inhibitors. actives 4.4% (n = 360,000); further: potency means the concentration at half of the fitted maximal effect; on the % scale 0 is the no-effect control and ±100 the full control effect; nearly all actives have a fitted effect of over 60% in size
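Protein-peptide AlphaScreen: BAZ2B 50 nM, b-H3K14Ac 50 nM, 1x PBS pH 7.4 + 0.01% Tween-20. Preincubation 30 min RT; cpd 30 min RT (top 110 uM); beads 20 min RT, light-protected.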
CtBP-E1A blk: qHTS Assay for Inhibitors of the CtBP/E1A Interaction; AlphaScreen GST-E1A/His-CtBP binding, 1536-well; hits give low values; AID 651724, 2012; CtBP / adenovirus E1A interaction (AlphaScreen); activity change, % (no concentration beside the values); actives 0.49% (n = 340,000); in the data active means activity change below about -65%; inconclusive means mostly about -30% to -63%; further: on the % scale 0 is the no-effect control and ±100 the full control effect
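AlphaScreen with 125 nM GST-E1A and 125 nM His-CtBP (5X stocks) in Tris pH 8.0, 300 mM NaCl, BSA, Tween 20, TCEP. Compounds preincubated 2 h at 37 deg C, then glutathione donor/nickel acceptor beads added for 1 h at 37 deg C in dark.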
* hit, by the source's call; ? = inconclusive; . = no result shown; [ ] = another dose, or the depositor's remark. Unless noted, the call rests on the fitted dose curve; in most records, active means well fitted inhibition curve with a large enough effect; inconclusive means small, poorly fitted or top-dose-only effect; inactive means no such curve, though single readings can be large or run the other way.

SMILES	G9a block	JMJD2A Tudor inh	HP1b chromo inh	Six1-Eya2 blk	BAZ2B block	CtBP-E1A blk
O=C(Cn1c(C(F)(F)F)nc2ccccc21)N1CCCC1	-8%	-17%	29%	6	8%	9
OC(CNCC1CCCO1)COc1ccc(OCC(O)CNCC2CCCO2)cc1 (configuration not stated)	2%[59 µM]	6%	7%	0	4%	-4
CC(=O)Nc1ccc(NC(=O)c2ccco2)cc1	18%[2.33 µM]	-7%	23%	3	10%	1
CCOC(=O)C1=C(CS(=O)(=O)c2ccc(F)c(C)c2)NC(=O)NC1c1ccc(O)c(O)c1 (configuration not stated)	25µM*	-21%	22%	2	?	-2
CCCC(=O)n1nc(-c2ccco2)nc1NCc1ccccc1Cl	2%[59 µM]	-4%	45%	.	1%	.
COc1ccc(C(OCC(O)CNC(C)c2ccccc2)c2ccc(OC)cc2)cc1 (configuration not stated)	-4%	-29%	-15%	-5	-22%	-20
CCOC(=O)C1=C(C)OC(N)=C(C#N)C1c1cc2ccccc2nc1N1CCCCC1 (configuration not stated)	11µM*	2%	66%	3	-2%	11
C=C1c2cc(C)ccc2NC(=O)N1c1ccc(C)cc1	10µM*	0%	29%	5	-11%	-3
Cc1cccc(CN2CC34CCC(CC3S2(=O)=O)O4)c1 (configuration not stated)	.	-11%	9%	.	.	.
Cc1ccccc1OCCSc1nc2ccc(NC(=O)c3cccs3)cc2s1	11%[59 µM]	-1%	28%	.	2%	.
CN(C)N1C(=O)/C(=C/c2ccco2)SC1=Nc1ccccc1	.	-29%	-11%	-18	.	-22
Cc1cc(C(=O)Nc2ccc(C(C)C)cc2)c2c(C)nn(-c3ccccc3)c2n1	2%[59 µM]	3%	58%	.	14%[57.1 µM]	.
COc1cccc(-c2sc3ccccc3c2-c2ccc(OCCN3CCCC3)cc2)c1	.	45µM*	?	-21	.	-3
COc1ccc(C2C(C(=O)c3cccs3)=C(O)C(=O)N2c2nnc(C)s2)cc1OC (configuration not stated)	?	79µM*	24%	0	50µM*	0
Cn1cnnc1SCC(=O)N1N=C2/C(=C/c3ccco3)CCCC2C1c1ccco1 (configuration not stated)	.	-24%	8%	-6	56µM*	-4
Cc1ccccc1OCc1nnc(SC(C)C(=O)O)n1-c1ccccc1 (configuration not stated)	.	.	.	-2	.	5
CCc1ccc(NC(=O)Cn2c(=O)n(CCCC(=O)NCCc3ccc(OC)c(OC)c3)c(=O)c3ccccc32)cc1	-5%[59 µM]	3%	26%	.	-1%	.
COc1ccc(CCn2c(N)c(S(=O)(=O)c3cccs3)c3nc4ccccc4nc32)cc1OC	-9%[59 µM]	-6%	32%	-67*	-1%	8
COc1cccc(NC(=O)CCc2c(C)nc3nc(CNC(=O)c4cccc(F)c4)nn3c2C)c1	8%[0.0925 µM]	-16%	27%	?	-7%	-76*
Cc1ccc(NCc2cccn2-c2nnc(N3CCC(C(=O)NCc4ccccc4C)CC3)s2)cc1	0%[59 µM]	-7%	17%	.	-10%	.
O=S(=O)(c1ccccc1)c1nnn2c1nc(NC1CCCCCC1)c1sccc12	-3%[59 µM]	1%	44%	.	-19%	.
CCC(CC)COC(=O)C(C#N)c1nc2ccccc2nc1N1CCN(CC)CC1 (configuration not stated)	45µM*	?	7%	-18	35µM*	-5
CCc1ccccc1NC(=O)CSc1nnc(COc2ccccc2Cl)o1	-31%[59 µM]	3%	36%	.	-1%	.
Cc1cc(C(F)F)n2nc(C(=O)Nc3cccc(Cl)c3C)nc2n1	9%[59 µM]	-4%	30%	.	-2%	.
COc1ccc(C)cc1NC(=O)C(=O)NCCc1sc(-c2ccc(Cl)cc2)nc1C	8%[59 µM]	-18%	18%[57 µM]	.	-6%	.
SMILES	G9a block	JMJD2A Tudor inh	HP1b chromo inh	Six1-Eya2 blk	BAZ2B block	CtBP-E1A blk
Cc1ccc(NCc2nnc(SCC(=O)O)n2Cc2ccccc2)cc1Cl	-31%	-15%	31%	5	-31%	2
Cc1ccc(NCC(=O)c2ccc([N+](=O)[O-])cc2)cc1	8.9µM*	?	?	?	?	-23
COc1ccc(C2=Nn3c(nnc3-c3cccnc3)SC2)cc1OC	?	-13%	43%	-69*	3%	-77*
O=C(O)CCc1ccc(-c2ccccc2)n1-c1cccc(O)c1	?	?	-6%	-2	-35%	4
CCCCc1ccc(NC(=O)C2CCCC2)cc1	.	32%	30%	15	.	19
O=S1(=O)C=C(Sc2nc3cc(Cl)ccc3o2)c2ccccc21	45µM*	?	-11%	-7	-24%	1
CC(C)(C)C(=O)[C@@H]1[C@@H]2C(=O)N(c3ccc4c(c3)OCCO4)C(=O)[C@@H]2C2c3ccccc3C=CN21 (some centres not stated)	8.9µM*	?	?	-16	?	-5
Cc1[nH]c2ccccc2c1C(=O)COC(=O)c1ccccc1O	.	-1%	15%	-3	.	-2
CN(C)c1ccc(C2C3C(=O)NC(=O)C3ON2c2ccc(Cl)cc2)cc1 (configuration not stated)	?	56µM*	-17%	-15	50µM*	-6
CCOC(=O)C1CCN(Cc2cc(=O)n3c(-c4ccccc4)csc3n2)CC1	-6%	-7%	26%	2	-4%	0
O=C(NNC(=S)Nc1ccccc1)c1cccc(Br)c1	50µM*	-19%	3%	0	8%	17
CCOc1ccccc1CNC(=O)CN(c1ccc(C)cc1)S(=O)(=O)N(C)C	-4%[59 µM]	3%	27%	.	4%	.
COc1ccc(CNC(=O)C2C3C=CC4(CN(Cc5cccnc5)C(=O)C24)O3)cc1 (configuration not stated)	1%	-14%	68%	-1	0%	4
CCc1ccccc1NC(=O)Cn1c(=O)n(CC(=O)NCCc2ccccc2)c(=O)c2ccccc21	-26%[59 µM]	-4%	17%	.	-5%	.
COc1ccc(N2C(=O)CC(N3CCN(c4ccc(S(C)(=O)=O)cc4)CC3)C2=O)cc1 (configuration not stated)	32µM*	-18%	12%	-2	1%	-2
CC(C)N(C)CCOC(=O)c1ccccc1Br	-2%[59 µM]	50µM*	19%	-7	2%	-6
CCCCCN1C(=O)/C(=C/c2c(N3CCc4ccccc4C3)nc3ccccn3c2=O)SC1=S	.	40µM*	?	9	.	-1

Screening results from PubChem BioAssay.
